Results on 4 compounds are retold here after PubChem BioAssay.

Results filed as inconclusive are left out. Activity calls are given as the source filed them. Cut-off read from the data, not from the text of the source, unless noted: active = inhibition above about 80%; inactive = the rest.

Experiment [1] can be described thus: growth inhibition of DIPG glioma cells, dose response, cell-based, JHH-DIPG-1, MIPE4.0, CellTiter-Glo, qHTS (AID 1347062; cut-off not given, nearly all actives have AC50 up to about 27 µM;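 note: cells exposed to compound for two days before readout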). The note with it: JHH-DIPG-1 viability, CellTiter-Glo ATP luminescence. A general note: ATP-based viability assays read luminescence as a measure of living cells.
Experiment [2] can be described thus: growth inhibition of DIPG glioma cells, dose response, cell-based, SU-DIPG-IV, MIPE4.0, CellTiter-Glo, qHTS (AID 1347063; cut-off not given, nearly all actives have AC50 up to about 30 µM;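 note: compound exposure lasted 48 hours before the viability readout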). The note with it: SU-DIPG-IV viability, CellTiter-Glo ATP luminescence.
A short description of experiment [3]: viability loss in pontine glioma line – cell-based, SU-DIPG-XXV, MIPE5.0, CellTiter-Glo, qHTS, dose response (AID 1347065; cut-off not given, nearly all actives have AC50 up to about 26 µM;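 note: cells exposed to compound for 48 hours before ATP readout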). Conditions: CellTiter-Glo ATP luminescence.
Experiment [4] in a line: JHH-DIPG-1 glioma cell viability, MIPE5.0 library, CellTiter-Glo luminescence, qHTS (AID 1347067; cut-off not given, nearly all actives have AC50 up to about 26 µM;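 note: cells exposed to compound for 48 hours before readout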). The note with it: JHH-DIPG-1 glioma viability, CellTiter-Glo ATP luminescence.
Experiment [5] in a line: SU-DIPG-XXV glioma cell viability, MIPE5.0 library, qHTS (AID 1347068; cut-off not given, nearly all actives have IC50 up to about 30 µM;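 for IC50: cells exposed to compound for 48 hours before viability readout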). In general terms: In qHTS, concentration-response curves come from the screen itself.
Experiment [6] can be described thus: growth inhibition of DIPG glioma cells, dose response, cell-based, SU-DIPG-XIII, MIPE4.0, CellTiter-Glo, qHTS (AID 1347061; cut-off not given, nearly all actives have AC50 up to about 37 µM;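 note: cells exposed to compound for 48 hours before readout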). The note with it: SU-DIPG-XIII viability, CellTiter-Glo ATP luminescence.
Experiment [7] is described as follows: SU-DIPG-VI glioma cell viability, MIPE4.0 library, CellTiter-Glo luminescence, qHTS (AID 1347066; cut-off not given, nearly all actives have AC50 up to about 30 µM;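 note: cells exposed to compound for 48 hours before readout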). The note with it: CellTiter-Glo ATP luminescence.
A short description of experiment [8]: sensitizers of A549 cells to miR-34 induction, primary screen, imaging, A549 dox-inducible miR-34, nuclei and caspase counts (AID 1347080;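 active = compounds whose cell count with miR-34 switched on is under 0.7 times the count with it off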). The note with it: A549 miR-34 inducible, Hoechst nuclei count, 48 h.
The nature of experiment [9]: growth inhibition of DIPG glioma cells, dose response, cell-based, SU-DIPG-XIII, MIPE5.0, CellTiter-Glo, qHTS (AID 1347064; cut-off not given, nearly all actives have AC50 up to about 23 µM;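 note: cells exposed to compound for 48 hours before the viability read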). The note with it: SU-DIPG-XIII viability, CellTiter-Glo ATP luminescence.
Experiment [10] is described as follows: LFS_MB_P medulloblastoma growth inhibition, cell-based, chromothripsis tumors, cisplatin or BGB combos (AID 1671449).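 Note: cells exposed for 96 hours; 0% = vehicle DMSO and 100% = killing by high DMSO.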 The note with it: LFS_MB_P medulloblastoma cells.
Experiment [11] can be described thus: HDN33 neuroblastoma growth inhibition, cell-based, chromothripsis tumors, cisplatin or BGB combos (AID 1671450).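 Note: cells exposed to compound for four days; 0% = vehicle DMSO and 100% = cell killing by high DMSO.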 The note with it: HDN33 neuroblastoma cells, stronger effect = higher value.
A short description of experiment [12]: ICB984 medulloblastoma cell growth inhibition, synergistic combos for chromothripsis tumors, cisplatin or BGB combos (AID 1671451; call rule not given here;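 note: cells exposed for 96 hours before readout; 0% = vehicle DMSO and 100% = killing by high DMSO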). Conditions: ICB984 medulloblastoma cells, drug combinations, stronger effect = higher value.
Experiment [13] can be described thus: HTB85 osteosarcoma cell growth inhibition, synergistic combos for chromothripsis tumors, BGB or cisplatin IC20 combos (AID 1671453).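 Note: cells exposed for 96 hours before readout; 0% = vehicle DMSO and 100% = high DMSO killing control.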 The note with it: HTB85 osteosarcoma cells, drug combinations, stronger effect = higher value.
Experiment [14] can be described thus: MDA-MB-436 breast carcinoma cell growth inhibition, synergistic combos for chromothripsis tumors, BGB or cisplatin combos (AID 1671458; call rule not given here;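 note: cells exposed for 96 hours; 0% = vehicle DMSO and 100% = killing by high DMSO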). Conditions: MDA-MB-436 breast carcinoma growth inhibition, drug combinations, stronger effect = higher value.
Experiment [15] in a line: growth inhibition of BT084 medulloblastoma cells, cell-based, ICGC_MB145, cisplatin and BGB IC40 combos (AID 1671461).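 Note: cells exposed to drugs for 96 hours; 0% = vehicle DMSO and 100% = high DMSO full killing control.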 Conditions: drug combinations, stronger effect = higher value.
A short description of experiment [16]: growth inhibition of RCMB18 medulloblastoma cells, cell-based, cisplatin and BGB IC40 combos (AID 1671462).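 Note: cells exposed to compound for four days.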 The note with it: stronger effect = higher value.
Experiment [17] in a line: growth inhibition of CRL1545 osteosarcoma cells, cell-based, cisplatin and BGB IC20 combos (AID 1671464).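 Note: cells exposed to compound for 96 hours before readout; 0% = vehicle DMSO and 100% = high DMSO killing control.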 The note with it: stronger effect = higher value.
Where [18] appears, read: measured here: with BGB IC20 combination, at 0.5 µM.
Where [19] appears, read: measured here: with cisplatin IC20 combination, at 0.5 µM.

Broadly, the AC50 is the concentration at which the activity in the assay is half-maximal. One may read the IC50 as the midpoint of a concentration-inhibition curve. Usually inhibition stands for the drop in the measured response relative to a control, in per cent.

Take `CC(C)(N)c1ccc(-c2nc3ccccc3nc2-c2ccccc2)cc1`: the AC50 was 23.5 µM (active) in experiment [1], 26.4 µM (active) in experiment [2] and 23.5 µM (active) in [3].

In the case of `COc1cc(C(=O)NC2CCN(C)CC2)ccc1Nc1ncc2c(n1)N(C1CCCC1)CCC(=O)N2C(C)C`, the AC50 was 16.6 µM (active) in experiment [1], 7.43 µM (active) in [2], 23.5 µM (active) in [3] and 23.5 µM (active) in experiment [4]. For the same compound, the call in experiment [5] was inactive.

On to `CN(C1CCc2c(c3ccccc3n2CC(=O)O)C1)S(=O)(=O)c1ccc(F)cc1` (stereo not given), for which the call in experiment [6] and in experiment [7] was inactive. Besides, the fold change is 1.07 (inactive) in experiment [8] (stronger effect = lower value, cell number ratio, induced over uninduced) and 0.901 in experiment [8] (measured here: relative caspase fold change +Dox/-Dox). Moreover, the cell count in [8] (measured here: total cells with miR-34 induction, stronger effect = lower value) amounted to 6410; in experiment [8] (measured here: total cells without miR-34 induction), 5990.

Take `CO[C@H]1/C=C/O[C@@]2(C)Oc3c(C)c(O)c4c(O)c(c(/C=N\N5CCN(C6CCCC6)CC5)c(O)c4c3C2=O)NC(=O)/C(C)=C\C=C\[C@H](C)[C@H](O)[C@@H](C)[C@@H](O)[C@@H](C)[C@H](OC(C)=O)[C@@H]1C`: the AC50 was 0.105 µM (active) in experiment [1], 0.0935 µM (active) in experiment [2], 23.5 µM (active) in [9] and 26.3 µM (active) in experiment [3]. Also, the IC50 in experiment [5] was 20.9 µM (active). Besides, the inhibition in experiment [10] (at 0.5 µM, stronger effect = higher value) was 5.09% (inactive); in experiment [10] (measured here: combination with BGB IC20, at 0.005 µM), -7.42%; in experiment [10] (measured here: combination with BGB IC40, at 0.005 µM), -15%; in experiment [10] (measured here: combination with BGB IC40, at 0.05 µM), -18.2%; in [10] (measured here: combination with cisplatin, at 0.5 µM, stronger effect = higher value), -6.85%; in [10] (measured here: combination with cisplatin, at 5 µM, stronger effect = higher value) it was 15%. The inhibition in [11] (BGB combo, at 5 µM) was 85.6%; in experiment [11] (at 0.5 µM) it was -11.9% (inactive); in experiment [11] (cisplatin combo, at 5 µM), 6.46%; in experiment [11] (setting [18]), -21.1%; in [11] (setting [19]) it was -18.8%; in [11] (single agent, at 5 µM), -3.56%. Also, the inhibition in [12] (BGB IC20 combo, at 0.005 µM) was -21.8%; in experiment [12] (BGB IC40 combo, at 0.005 µM), -25.4%; in experiment [12] (BGB IC40 combo, at 0.05 µM), -16.4%; in experiment [12] (at 0.5 µM), -17.3% (inactive); in [12] (cisplatin combo, at 0.05 µM), -19.6%; in experiment [12] (cisplatin combo, at 0.5 µM), -17.5%. Moreover, the inhibition is -18.6% in experiment [12] (cisplatin combo, at 5 µM); -17.8% in [12] (measured here: 5 uM single agent, at 5 µM); 16% (inactive) in [13] (at 0.5 µM); 12.6% in experiment [13] (measured here: with BGB IC20, at 0.5 µM); 76.7% in experiment [13] (measured here: with BGB IC20, at 5 µM); 35.8% in experiment [13] (measured here: with cisplatin IC20, at 0.5 µM). Also, the inhibition in experiment [13] (measured here: with cisplatin IC20, at 5 µM) is 10.4%; in [13] (single agent, at 5 µM), 35.1%; in experiment [14] (at 0.5 µM), -19% (inactive); in experiment [14] (measured here: BGB combination, at 0.5 µM), -15.7%; in experiment [14] (measured here: BGB combination, at 5 µM), -5.36%; in experiment [14] (measured here: cisplatin combination, at 0.5 µM), -40.9%. Also, the inhibition in [14] (measured here: cisplatin combination, at 5 µM) is -22%; in experiment [15] (at 0.5 µM) it was -28.3% (inactive); in experiment [15] (cisplatin combination, at 0.5 µM), -31.9%; in [15] (cisplatin combination, at 5 µM) it was -20.9%; in experiment [15] (measured here: BGB IC40 combination 0.05 uM, at 0.05 µM), -25.7%; in experiment [15] (single agent, at 5 µM), -12.9%. Further, the inhibition was -14.8% (inactive) in [16] (at 0.5 µM); 15% in experiment [16] (cisplatin combo, at 5 µM); -18.7% in experiment [16] (measured here: BGB IC40 combination, at 0.05 µM); -14.5% in experiment [16] (measured here: combination with cisplatin, at 0.5 µM); 27.7% in [16] (single agent, at 5 µM); 4.23% (inactive) in [17] (at 0.5 µM). Further, the inhibition in experiment [17] (setting [18]) is 23.5%; in experiment [17] (setting [19]), -7.81%; in [17] (single agent, at 0.05 µM), 8.47%; in experiment [17] (single agent, at 5 µM) it was 73.2%.
